# Gli-Sufu block – Gli-Sufu pathway antagonists, primary screen, luciferase luminescence, Sufu-KO-LIGHT cells, uHTS. Sufu-KO-LIGHT fibroblasts, Gli luciferase reporter luminescence. inhibition, % at 5 µM. actives 0.74% (n = 340,000). AID 588413, 2011;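 active = inhibition above about 55%, limit read from the data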
# 697 NFkB inh – inhibitors of PMA/ionomycin-induced NF-kB reporter, 697 cells, primary screen, B-cell NF-kB inhibitor project, cell-based, luminescence, uHTS; 697 B-cell NF-kB luciferase reporter, 16 h; actives 0.33% (n = 330,000); inhibition, % at 4 µM; in the data active = inhibition above about 35%
# Jurkat NFkB inh – inhibitors of induced NF-kB luciferase reporter, primary screen, TCR NF-kB activation inhibitor project, cell-based, luminescence, uHTS. inhibition, % at 4 µM. actives 0.53% (n = 330,000). Jurkat, PMA/ionomycin-induced NF-kB luciferase reporter; in the data active = inhibition above about 50%
# NR2F2 inh – NR2F2 transcriptional activity inhibitors, primary screen, cell-based, luciferase reporter, HEK293T, luminescence; COUP transcription factor 2 (Homo sapiens), P24468; HEK293T NGFI-A luciferase reporter; inhibition, % at 8.6 µM; actives 0.7% (n = 370,000);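 active = inhibition above a per-plate cutoff, mean inhibition of test wells between control levels plus 3 SD, cut at about 38% in these data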;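 also: cells cotransfected with COUP-TFII expression vector driving the NGFI-A reporter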
# Target sequence (P24468 whole entry, looked up): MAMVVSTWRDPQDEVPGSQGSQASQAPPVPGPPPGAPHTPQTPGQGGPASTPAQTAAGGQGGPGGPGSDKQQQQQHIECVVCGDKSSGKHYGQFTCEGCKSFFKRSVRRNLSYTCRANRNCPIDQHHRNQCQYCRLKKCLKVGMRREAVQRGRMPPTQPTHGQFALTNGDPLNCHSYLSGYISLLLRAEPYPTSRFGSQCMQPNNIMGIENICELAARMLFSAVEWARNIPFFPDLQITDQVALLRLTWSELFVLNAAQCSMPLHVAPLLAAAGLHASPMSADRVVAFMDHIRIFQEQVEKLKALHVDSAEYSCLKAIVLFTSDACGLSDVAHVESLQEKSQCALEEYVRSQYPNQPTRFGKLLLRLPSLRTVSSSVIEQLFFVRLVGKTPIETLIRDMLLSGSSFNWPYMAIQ
# H9c2 protect – cardioprotection against H2O2-induced cell death, primary screen, uHTS, H9c2 cells, ATPLite luminescence; protection from H2O2 cell death, % at 20 µM; actives 0.63% (n = 360,000); H9c2 cardiomyocytes, H2O2 injury protection, 2 h; AID 588492, 2011;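 active = compounds giving at least 50% protection of heart cells from peroxide-induced death in the single-dose screen, raw or plate-pattern-corrected value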
# TAG inh – inhibitors of triacylglycerol accumulation, primary screen, cell-based, uHTS, fluorescence, H9c2; actives 0.66% (n = 230,000); inhibition, % at 12.5 µM; H9c2 cells, Nile Red lipid (TAG) fluorescence; cells loaded with 200 µM oleic acid; AID 651582, 2012;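 active = pattern-corrected inhibition of lipid staining of at least 50% with the nuclear-stain viability signal not falling by more than 50%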
# Numbers stand for hits; 0 = inactive; - = not tested or not shown. Sampled rows, rich in hits. Any-hit rate of the full collection: about 2.6%.
SMILES,Gli-Sufu block,697 NFkB inh,Jurkat NFkB inh,NR2F2 inh,H9c2 protect,TAG inh
Cc1cccc(CSC(=N)N)c1,0,0,0,0,0,-
O=C1c2ccccc2/C(=C\c2ccc(O[C@@H]3CCCCO3)cc2)N1c1ccccc1,-,-,-,0,-,-
Nc1c(C(=O)NC2CCCC2)c2nc3ccccc3nc2n1/N=C/c1ccco1,0,0,0,-,50,0
O=C(N/N=C\c1ccc(-c2ccc([N+](=O)[O-])cc2)o1)c1ccc2c(c1)OCO2,0,0,0,0,0,-
COc1cc(/C=C2\SC(=S)N(CCC(=O)Nc3cccc(O)c3)C2=O)cc(OC)c1OC,0,0,0,0,67.1,0
S=C(NN=Cc1ccccn1)N(Cc1ccccn1)Cc1ccccn1,82,-,-,0,0,0
COc1ccc(/C=C/C(=O)c2ccccc2O)cc1CN1CCOCC1,0,0,0,-,84,0
Cc1cc(C)nc(S/C=C/C(=O)c2ccccc2F)n1,0,0,0,0,0,75.1
CC(C)(C)N(Cc1ccccc1)C(=O)COC(=O)Cn1[nH]c(=O)c2ccccc2c1=O,-,-,-,0,0,0
CCN(CC(=O)Nc1ccc2c(c1)OCCO2)C(=O)/C=C/c1ccccc1,0,0,0,0,0,0
O=C(CNC(=O)c1cccc(Br)c1)N/N=C/c1cc(Br)cc(Br)c1O,0,0,0,0,58.9,0
CSCCC(NS(=O)(=O)c1ccccc1)C(=O)OCc1nc2ccsc2c(=O)[nH]1 (stereo not drawn),0,0,0,0,0,0
O=C(c1cc(-c2ccncc2)nc2ccc(Br)cc12)N1CCN(Cc2ccc3c(c2)OCO3)CC1,0,0,0,0,66,0
Cn1c(=O)c2[nH]c(NN=Cc3ccc(Br)cc3)nc2n(C)c1=O,0,-,-,0,58,0
COCCNC(=S)N1CCC(C(=O)c2ccc(F)cc2)CC1,0,-,-,0,0,0
COc1ccc(NS(=O)(=O)c2ccc3ccccc3c2)c2ncccc12,0,0,0,0,59,-
Cc1cc(C)nc(NC(=S)NC(=O)c2ccccc2F)n1,0,0,0,0,0,0
COc1cc2nc(C3CCC3)nc(N3CCN(c4ccccn4)CC3)c2cc1OC,0,0,0,-,59.5,-
O=C(CN1C(=O)C2CC=CCC2C1=O)Nc1nc(-c2ccc(F)cc2)cs1 (stereo not drawn),0,0,0,0,58.2,0
Cc1ccc(C(C)C)c(OCC(=O)NNC(=O)Cn2[nH]c(=O)c3ccccc3c2=O)c1,0,0,0,0,70,0
O=C(Cn1[nH]c(=O)c2ccccc2c1=O)OCC(=O)c1ccccc1Cl,0,0,0,0,0,0
CC1=Nn2c(nnc2-c2n[nH]c3c2CCC3)SC1,0,0,0,0,0,0
CCSc1nnc(NC(=O)C2Cc3ccccc3CN2S(=O)(=O)CC)s1 (stereo not drawn),0,0,0,0,63.8,-
O=S1(=O)CC(N2CCCC2)CN1 (stereo not drawn),-,-,-,0,-,-
Nc1nonc1-n1nnc(C(=O)N/N=C/c2ccccn2)c1-c1ccccc1,0,0,0,0,0,0
SMILES,Gli-Sufu block,697 NFkB inh,Jurkat NFkB inh,NR2F2 inh,H9c2 protect,TAG inh
Cc1ccc(OCC(=O)NNC(=O)C2CCN(c3ncnc4sc(C)c(C)c34)CC2)cc1,0,0,0,0,0,0
Cc1ccc(NS(=O)(=O)c2ccc(C(=O)NNC(=O)c3ccccc3O)cc2)cc1,0,0,0,0,64,0
COc1ccccc1NC(=O)Nc1ccc(Cl)c(S(=O)(=O)Nc2ccccc2OC)c1,0,0,0,0,0,-
CCOc1ccc(-n2c(SCC(=O)c3ccc4ccccc4c3)nnc2-c2cccc(Cl)c2)cc1,-,-,-,0,-,-
COC(=O)[C@H]1C[C@@]2(N3CCCCC3)c3ccccc3N(C(=O)OC(C)(C)C)[C@H]2N1C(=O)OC(C)(C)C,-,-,-,0,-,-
CC(C)C[C@H]1COc2cccc(F)c2S(=O)(=O)N1Cc1cn(Cc2ccc(C(F)(F)F)cc2)nn1,-,-,-,0,-,-
Cc1cc(NS(=O)(=O)c2ccc(NC(=O)CSc3nnc(-c4ccco4)n3-c3ccc(Cl)cc3)cc2)nc(C)n1,-,-,-,0,-,-
COc1ccccc1C(=O)NC(=O)COC(=O)Cn1[nH]c(=O)c2ccccc2c1=O,0,0,0,0,84,0
Cc1ccc(-c2cc(C(=O)N/N=C/c3c(C)nn(-c4ccccc4)c3C)[nH]n2)cc1,-,-,-,0,0,69
CCn1c(=N)n(CC(=O)c2ccc(Br)s2)c2ccccc21,0,0,0,0,0,0
CCC(ONc1ccccc1C(F)(F)F)(C(=O)NN(C)C)c1ccccc1 (stereo not drawn),0,0,0,0,53,0
Cn1c(-c2ccccc2)c(C(=O)CCl)c2ccccc21,0,-,-,0,0,0
O=C(NCCc1ccccn1)c1ccc2c(c1)ncn2C1CCCCC1,-,-,-,0,-,-
CCOC(=O)CC[C@H]1CC[C@]2(CCCN(C(=O)c3ccccc3)C2)O1,-,-,-,0,-,-
COCCn1c(-c2ccccc2)csc1=Nc1cccnc1,0,0,0,0,0,-
CCN=C1NC(c2ccc(C(F)(F)F)cc2)C(C(=O)OC)=C(C)N1Cc1ccccc1C(F)(F)F (stereo not drawn),-,-,-,0,-,-
COCc1cn(-c2ccc3c(c2)[C@]2(CC(=O)N(C)C2c2ccccc2)C(=O)N3CC(C)C)nn1 (stereo partly drawn),-,-,-,0,-,-
O=C(CSc1nnc(-c2cccnc2)n1-c1ccccc1)Nc1ccc2c(c1)OCCO2,-,-,-,0,-,-
COc1ccc(CCn2c(=N)c(C(=O)NCCN3CCOCC3)cc3c(=O)n4cccc(C)c4nc32)cc1OC,0,0,0,0,61,-
COc1ccc(C)cc1NC(=O)CSc1nnc(-c2ccco2)n1N,0,0,0,0,0,-
COc1ccc2[nH]c(=O)c(CN(Cc3cccs3)S(=O)(=O)c3cccc4nsnc34)cc2c1,0,0,0,0,73.1,-
O=C(N/N=C/c1ccccn1)c1cc(-c2ccncc2)nc2ccccc12,0,0,0,0,77,0
Oc1ccccc1CNc1cnc2ccccc2c1,0,0,0,0,0,-
C/C(=N\NC(=O)CSCc1ccc([N+](=O)[O-])cc1)c1ccccc1O,0,0,0,0,63.1,-
O=C(c1cc(-c2cccnc2)nc2ccc(Br)cc12)N1CCN(c2ncccn2)CC1,0,0,0,0,59,0
Cc1ccc(Cn2cc(CN(C(C)(C)C)S(=O)(=O)c3ccc(F)cc3Br)nn2)cc1,-,-,-,0,-,-
O=C(Cn1ncc(Cl)c(Cl)c1=O)NC(=O)NC1CCCCC1,0,0,0,0,0,56
